An excerpt weighted towards active compounds, which were near 2.9% of everything screened.
BioA inh: inhibitors of Mycobacterium tuberculosis BioA enzyme | purified M. tuberculosis BioA enzyme, plate reader | inhibition, % at 9.99 µM | actives 0.096% (n = 360,000); in the data active = inhibition above about 40%
Mtb hypoxia rep: inhibitors of hypoxia-regulated fluorescent reporter in Mycobacterium tuberculosis | M. tuberculosis hypoxia-regulated fluorescent reporter, fluorescence | fluorescence inhibition, % (test concentration not listed) | actives 0.1% (n = 300,000) | AID 1159583; in the data active = fluorescence inhibition mostly above about 23%, no sharp cut-off; inactive = mostly below about 17%
GDH-TPI inh: counter-screen for M. tuberculosis FBA inhibitors: GDH-TPI coupled enzymes. inhibition, % at 4.8 µM. actives 1.2% (n = 360,000). GDH-TPI coupled enzyme counterscreen, NADH absorbance; in the data active = inhibition above about 30%;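 also: 0% = DMSO wells and 100% = wells lacking the enzyme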
Mtb FBA inh: inhibits M. tuberculosis FBA enzyme; purified M. tuberculosis FBA, fluorescence read-out; inhibition, % at 1 µM; actives 2.3% (n = 360,000); in the data active = inhibition above about 27%;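 also: 0% = vehicle and 100% = reference inhibitor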
Target sequence (P9WQA3 whole entry, looked up): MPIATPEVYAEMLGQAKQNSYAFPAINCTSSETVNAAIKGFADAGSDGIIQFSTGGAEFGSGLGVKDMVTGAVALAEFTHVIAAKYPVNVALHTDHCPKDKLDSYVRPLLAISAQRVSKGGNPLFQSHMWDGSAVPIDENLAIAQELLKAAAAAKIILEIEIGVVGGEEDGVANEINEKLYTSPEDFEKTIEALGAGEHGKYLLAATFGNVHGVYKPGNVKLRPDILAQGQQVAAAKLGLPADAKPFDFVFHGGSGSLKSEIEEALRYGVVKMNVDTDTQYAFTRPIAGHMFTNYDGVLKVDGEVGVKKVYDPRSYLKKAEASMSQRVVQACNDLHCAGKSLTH
FadD28 binding: blocks FadD28 binding to the bisubstrate probe; actives 0.22% (n = 360,000); inhibition, % at 12.5 µM; AID 588549; fluorescence polarization; in the data active = inhibition above about 8.5%, passing the limit was not always enough
Starred values were filed as active, the others as inactive; . = no result shown; + = active, no number.

SMILES	BioA inh	Mtb hypoxia rep	GDH-TPI inh	Mtb FBA inh	FadD28 binding
Cc1noc(C)c1NC(=O)N[C@@H]1C=C[C@H](CC(=O)NCCCN(C)C)O[C@H]1CO	-1	.	.	.	.
Cc1cc(C(=O)N/N=C/C=C/c2ccccc2)c(C)o1	.	.	32*	-2	-1
Cc1ccc(C(=O)N/N=C/C=C/c2ccccc2)cc1	.	.	31*	1	-3
Cc1n[nH]c(C)c1N1C(=O)c2cccc3c(Br)ccc(c23)C1=O	1	-7	13	-2	-2
CC=C(C)C(=O)NCCN1C2=NCC(Cc3ccc(O)cc3)N2CC1Cc1ccc(O)cc1 (stereo not drawn)	.	2	.	.	.
C[C@H]1CN([C@@H](C)CO)C(=O)c2cc(NS(C)(=O)=O)ccc2O[C@@H]1CN(C)Cc1ccccc1	-1	.	.	.	.
Cc1cccc(C(=O)NN=Cc2ccc(OCC(=O)N3CCCCC3)cc2)c1	.	12	.	.	.
Nc1ccc(C(=O)C(=O)c2ccc(N)cc2)cc1	0	.	38*	1	0
Cc1ccc(C)c(OCC(O)CN2CCC(CN3C(=O)c4cccc5cccc(c45)C3=O)CC2)c1 (stereo not drawn)	.	-2	3	2	-3
COCCCNC(=O)COc1cc2c(c3oc(=O)c(C)c(C)c13)CCC(C)(C)O2	0	4	7	+	-2
CC(C)NC(=O)Nc1ccc2c(c1)CC(=O)N([C@H](C)CO)C[C@@H](C)[C@H](CN(C)Cc1ccc(Cl)c(Cl)c1)O2	-1	.	.	.	.
O=C(C[C@@H]1CC[C@H]2[C@@H](COC[C@@H](O)CN2Cc2ccccc2)O1)N[C@@H]1CCN(Cc2ccccc2)C1	-2	.	.	.	.
Cc1ccc2nc(SCC(=O)c3ccc(O)cc3O)[nH]c2c1	2	-2	51*	7	-2
CCC(=O)Nc1ccc(-c2nnc(-c3ccccc3)o2)cc1	-1	.	1	+	1
COCCn1c(=N)c(S(=O)(=O)c2ccc(F)cc2)cc2c(=O)n3cccc(C)c3nc21	-1	-6	-13	-3	-4
C[C@@H]1CN([C@H](C)CO)C(=O)c2cccc(NS(=O)(=O)c3ccc(Cl)cc3)c2O[C@H]1CN(C)C(=O)Nc1ccccc1	-3	.	.	.	.
O=C(NCCN1C(=O)S/C(=C\c2ccccc2F)C1=O)C1=COCCO1	.	8	42*	3	-2
COC(=O)[C@@H]1[C@@H](CO)[C@@H]2Cn3c(ccc(-c4ccccc4)c3=O)[C@@H]2N1Cc1ccccc1F	18	.	.	.	.
COCCCn1c(C(=O)N2CC(C)OC(C)C2)cc2c(=O)n3ccccc3nc21 (stereo not drawn)	-1	3	18	+	-2
O=C(C[C@@H]1CC[C@@H]2[C@H](COC[C@H](O)CN2CCc2ccccc2)O1)NCc1ccc(Oc2ccccc2)cc1	-1	.	.	.	.
CCCCn1c(=NC(=O)c2cccnc2)c(C#N)cc2c(=O)n3cccc(C)c3nc21	3	-7	6	194*	-1
C#CCn1c2ccccc2c(=O)n1C(C)C	-3	.	.	121*	1
CCN(Cc1ccccc1)S(=O)(=O)c1ccc2c(c1)NC(=O)CS2	2	-5	4	2	-5
C=CCn1c(SCC(=O)NC2CCS(=O)(=O)C2)nnc1-c1cc2c(s1)CCC(CC)C2 (stereo not drawn)	.	0	1	3	-2
COc1ccc(/C=C(\NC(=O)c2ccccc2)C(=O)N/N=C/c2cccnc2)cc1	.	.	39*	-2	-4
SMILES	BioA inh	Mtb hypoxia rep	GDH-TPI inh	Mtb FBA inh	FadD28 binding
CS(=O)(=O)Nc1ccc2c(c1)[C@@H]1C[C@@H](CC(=O)NC3CCCC3)O[C@@H](CO)[C@@H]1O2	1	.	.	.	.
O=C(Cc1cccs1)NN=C/C=C/c1ccccc1[N+](=O)[O-]	.	3	.	.	.
O=C(CSc1ccccc1)Nc1ccc(-c2nc3ccccc3[nH]2)cc1	.	.	9	0	-3
COc1ccc(NC(=O)CCCN2C(=O)/C(=C\c3ccco3)SC2=S)cc1	-1	13	8	1	1
CC(Oc1ccc(Cl)cc1Cl)C(=O)NCc1ccncc1 (stereo not drawn)	1	6	8	0	0
N#CCC(=O)Nc1ccc(C(=O)OCC(=O)Nc2cccc(C(F)(F)F)c2)cc1	.	10	3	3	11*
COc1cc(C2CC(c3ccccc3)=NN2c2ccccc2)ccc1OCC(=O)O (stereo not drawn)	1	3	12	+	0
Cc1ccc(S(=O)(=O)c2c(C)nn(C(C)(C)C)c2OC(=O)c2ccco2)cc1	1	.	3	189*	0
